Results: PubChem BioAssay AID463229 (Broad Institute, 2010)
The whole screen tested about 2,300 compounds, of which about 2,100 (91%) were called active.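 Rule for the calls: active = compounds raising the signal whose fitted half-maximal concentration is at or below their top tested dose (cut at about 25 µM in these data); inconclusive = flat fit at 30 to 70% activity, or a poor fit; inactive = the rest.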 The set was probably picked from earlier hits. Not all results are given here. A call without a number means that no potency is given here. Potency and affinity values are given separately.

assay: ATP level change in INS-1E without cytokines, dose response, counter-screen for beta-cell apoptosis protection project, INS-1E rat cells, ATP luminescence, cherry pick (AID 463229); conditions: INS-1E rat beta cells, no cytokines, CellTiter-Glo ATP, 48 h; series mostly up to 26 µM

| Structure (SMILES) | outcome |
| --- | --- |
| CCOc1ccc(/C=N/Nc2ccc(Cl)nn2)c(O)c1 | inactive |
| Cc1cc(C)nc(OC(=O)c2ccc(Cl)cc2Cl)n1 | inactive |
| Cc1ccc(C(=O)O/N=C/c2c(N3CCOCC3)n(C)c3ccccc23)cc1 | inactive |
| Cc1ccc2c(C)ccc(O)c2n1 | inactive |
| CCCNC(=O)c1c(N)n(-c2cccc(OC)c2)c2nc3ccccc3nc12 | inactive |
| CC(=O)Nc1ccc(C2=CC(=O)C[C@H](c3ccc4c(c3)OCO4)C2)cc1 | inactive |
| FC(F)(F)c1ccccc1NC(=S)N1CCc2ccccc2C1 | inactive |
| Fc1ccc(Oc2nc(-c3ccccn3)nc3ccccc23)cc1 | inactive |
| O=C(CCCN1C(=O)/C(=C/c2ccccc2)SC1=S)NCCCn1ccnc1 | inactive |
| O=[N+]([O-])c1ccc(/C=N/Nc2ccnc3cc(Cl)ccc23)o1 | inactive |
| CC1(C(=O)OCC(=O)N2c3ccccc3Sc3ccccc32)CC1(Cl)Cl (stereo unspecified) | inactive |
| Nc1ccc2nn(-c3cccc4ccccc34)nc2c1 | inactive |
| CC(=O)Cc1cc(O)c2ccccc2c1OC(=O)c1ccc(Br)cc1 | inactive |
| Cc1cc2cc(CN3C(=O)c4ccccc4C3=O)ccc2n1C | inactive |
| Cc1ccc(NC(=O)c2c(-c3c(F)cccc3Cl)noc2C)cc1F | inactive |
| O=C1/C(=N\S(=O)(=O)c2cccs2)C([n+]2ccc(CCCc3ccccc3)cc2)=C([O-])c2ccccc21 | inactive |
| CC(C)(C)c1cc[n+](C2=C([O-])c3ccccc3C(=O)/C2=N\S(=O)(=O)c2ccccc2)cc1 | inactive |
| Cc1ccccc1Nc1c(-c2ccccn2)nc2c(C)cccn12 | inactive |
| COc1cc(NC2CCCCC2O)c2nc(-c3ccc(Cl)cc3)ccc2c1 (stereo unspecified) | inactive |
| COc1ccc(NC(=O)CN(C)C(=O)/C=C/c2ccc(S(=O)(=O)N3CCCCCC3)cc2)cc1 | inactive |
| CC(C)C[C@H]1CN=C(Nc2ccccc2)N1CCC(C)c1ccccc1 (stereo partly specified) | inactive |
| CCC(CC)C(=O)c1c[nH]c(C(=O)NCc2ccccn2)c1 | inactive |

| Structure (SMILES) | outcome |
| --- | --- |
| Cc1ccc(C)c(NS(=O)(=O)c2ccc(OCC(=O)NCc3cccnc3)cc2)c1 | inactive |
| O=C(Cc1ccc([N+](=O)[O-])cc1)Nc1cccnc1 | inactive |
| C/C(=N\NC(N)=S)c1ccncc1 | inactive |
| O=C(NNC(=O)c1ccccc1OCc1ccccc1)c1ccccc1O | inactive |
| C/C(Cn1nnc([N+](=O)[O-])n1)=N\NC(=O)c1ccccc1Cl | inactive |
| Clc1ccc(SCc2cc(N3CCOCC3)nc(-c3ccccn3)n2)cc1 | inactive |
| CCN(CC)C(=O)C1CCCN(C(=S)Nc2cccc3ccccc23)C1 (stereo unspecified) | inactive |
| CC(C)(C)C(=O)NC(Nc1cccc2cccnc12)C(Cl)(Cl)Cl (stereo unspecified) | inactive |
| CCCOc1ccc2c3c(c(=O)oc2c1OCCC)CCCC3 | inactive |
| COc1ccc(/C=N/N2CCN(Cc3ccccc3)CC2)cc1 | inactive |
| C/C(=N\Nc1nc(C)cc(-c2ccccc2)n1)c1ccccc1 | inactive |
| C/C(=N\Nc1nc(C)cc(-c2ccccc2)n1)c1ccc(F)cc1 | inactive |
| C=CC[C@@H](CC(=O)N(CCO)Cc1ccccc1)C(=O)N[C@H](COC(=O)[C@@H](CC=C)CC(=O)OC(C)(C)C)c1ccccc1 | inactive |
| Cc1cc(C)n(-c2nc(NC(C)(C)C)nc(NC(C)(C)C)n2)n1 | inactive |
| NNC(=S)Nc1ccc(OC(F)(F)F)cc1 | inactive |
| COC(=O)c1sccc1S(=O)(=O)Nc1ccc(N2CCCCC2)cc1 | inactive |
| COc1ccc(NC(=O)N(C)C[C@H]2Oc3c(NS(=O)(=O)c4ccc(F)cc4)cccc3C(=O)N([C@H](C)CO)C[C@@H]2C)cc1 | inactive |
| c1ccc(-c2nnc(CSc3ccc4c(c3)OCCO4)o2)cc1 | inactive |
| Fc1cccc(Cl)c1-c1nnc2ccc3ccccc3n12 | inactive |
| Nc1ccc(Nc2ccccc2)cc1 | inactive |
| CCN(CC)S(=O)(=O)c1cccc(NC(=O)c2cc(-c3cccs3)nn2-c2ccccc2)c1 | inactive |
| Cc1ccc(S(=O)(=O)Nc2ccc(C(OC(=O)c3ccccc3[N+](=O)[O-])(C(F)(F)F)C(F)(F)F)cc2)cc1 | inactive |

| Structure (SMILES) | outcome |
| --- | --- |
| c1ccc(N2CCN(CC3CCCCC3)CC2)cc1 | inactive |
| CCCCOC(=O)c1ccc(NC(c2ccc(C)cc2)P(=O)(OC)OC)cc1 (stereo unspecified) | inactive |
| COc1ccc(C2CC(c3cccc(C)c3)n3nc(N)nc3N2)cc1 (stereo unspecified) | inactive |
| Cc1ccc(C2CC(c3cccc(C)c3)n3nc(N)nc3N2)cc1 (stereo unspecified) | inactive |
| CCOC(=O)CSc1nc2c(c(=O)[nH]1)C(C)(CC)Cc1ccccc1-2 (stereo unspecified) | inactive |
| O=C(O)c1ccc(/C=C2\SC(=S)N(Nc3ccccc3)C2=O)cc1 | inactive |
| CN1N=C(C(C)(C)C)CSC1=Nc1ccccc1 | inactive |
| CC(=O)c1c(C)n(CC(=O)NCc2ccco2)c2ccccc12 | inactive |
| Cc1ccc(N2C(=O)CSC2c2cccnc2)c(Cl)c1 (stereo unspecified) | inactive |
| CN(C)c1ccc(NC(=S)NC23CC4CC(CC(C4)C2)C3)cc1 | inactive |
| COc1ccccc1NS(=O)(=O)c1cccc(NC(=O)c2[nH]c(C)c(C(C)=O)c2C)c1 | inactive |
| O=C(CC1CC2CCC1C2)NCCc1ccc(Cl)cc1 (stereo unspecified) | inactive |
| CNC(=S)N(Cc1cccs1)Cc1cc2cc(OC)c(OC)cc2[nH]c1=O | inactive |
| CCN(CC)c1ccc(N=Cc2ccccc2[N+](=O)[O-])cc1 | inactive |
| CC1CC(=O)N(c2ccc(Br)cc2)C(=O)C1 | inactive |
| Cn1cccc1/C=N/NC(=O)Cc1cccs1 | inactive |
| CCOC(=O)c1sc(SC)c2c1CCC/C2=N/OC | inactive |
| COc1cnc(-c2ccccn2)nc1N(C)c1ccccc1 | inactive |
| O=C(CCCCC(=O)Nc1ccc(F)cc1F)Nc1ccc(F)cc1F | inactive |
| C/C(=N\Nc1nc(-c2ccccn2)nc2ccccc12)c1ccc(F)cc1 | inactive |
| O=C(c1ccc(F)c(S(=O)(=O)N2CCOCC2)c1)N1CCN(c2ccc(F)cc2)CC1 | inactive |
| CC1=C(C(=O)OCCNC(=O)c2ccccc2O)C(c2ccccc2[N+](=O)[O-])C(C(=O)OCC2CCCO2)=C(C)N1 (stereo unspecified) | inactive |

| Structure (SMILES) | outcome |
| --- | --- |
| COc1ccc(CN(C)C(=O)c2ccc(NS(=O)(=O)c3ccc(F)cc3)cc2)c(OC)c1OC | inactive |
| CC[C@@H]1C/C=C\Cc2ccccc2[C@H](C(=O)C[C@@H](O)CC(C)=O)OC1=O | inactive |
| N#Cc1ccc(-c2csc(NNC(=O)c3ccccc3)n2)cc1 | inactive |
| CCn1c(=O)c(C(=O)Nc2ccccn2)c(O)c2ccccc21 | inactive |
| COc1ccc(CN2CCN(CCSc3ccc(C)cc3)CC2)c(OC)c1OC | inactive |
| CCOC(=O)C1(Cc2cccc(Cl)c2)CCCN(C(=O)c2ccc(COC)s2)C1 (stereo unspecified) | inactive |
| CN(C)CCCNc1cc(C(C)(C)C)nc2c(-c3ccccc3)cnn12 | inactive |
| Cc1ccc2c(c1)Sc1c(ccc3ccccc13)N2 | inactive |
| COc1ccc(C(=O)c2c(C)c3ccccc3n2CC(O)CNC(C)C)cc1 (stereo unspecified) | inactive |
| COc1ccc(S(=O)(=O)Nc2ccc(O)c3ccccc23)cc1 | inactive |
| CN(Cc1ccccc1)C(=O)c1nc2ccccn2c1CN1CCCC1c1nccs1 (stereo unspecified) | inactive |
| CCn1c(=O)c([N+](=O)[O-])c(N2CCN(Cc3ccc4c(c3)OCO4)CC2)c2ccccc21 | inactive |
| Cc1occc1C(=O)N1CCCC(N2CCN(c3cccc(C(F)(F)F)c3)CC2)C1 (stereo unspecified) | inactive |
| COc1ccc(N2CC(C(=O)N3CCN(c4ccccc4F)CC3)CC2=O)cc1 (stereo unspecified) | inactive |
| O=C(C(Sc1ccccc1)c1ccccc1)N1CCN(c2ccccc2F)CC1 (stereo unspecified) | inactive |
| CC#CC[N+](C)(C)CCCCCCCC | inactive |
| OCCN1CCN(C2Cc3cc(Cl)ccc3Sc3ccc(Cl)cc32)CC1 (stereo unspecified) (tested in a mixture with another compound) | inactive |
| O=[N+]([O-])c1cccc(/C=N/n2cnnc2)c1 | inactive |
| CC(C)NC(=S)NC(c1ccccc1)(c1ccccc1)c1ccccc1 | inactive |
| CC1CCN(C(=O)CCNS(=O)(=O)c2ccc(Br)cc2)CC1 | inactive |
| COc1ccc(Br)cc1CN(C)CC(=O)NCc1ccc(F)cc1 | inactive |
| Cc1nn(-c2ccccc2)c(C)c1NC(=O)COc1ccc(Br)cc1Cl | inactive |

| Structure (SMILES) | outcome |
| --- | --- |
| CCSC1=NCCN1C(=O)C(C)(C)Oc1ccc(Cl)cc1 | inactive |
| Cc1cccc(C)c1NC(=O)CNC(=O)c1c(C)nn(C)c1Cl | inactive |
| Cc1cccc(NC(=S)Nc2ccc3cn[nH]c3c2)c1 | inactive |
| Cc1ccc(O)c(/C=N/NC(=O)c2[nH]ncc2Br)c1 | inactive |
| NC(=S)N/N=C/c1c(O)ccc2ccccc12 | inactive |
| COc1ccc(N(C)S(=O)(=O)c2cccc(C(=O)Nc3nc(C)c(C(C)=O)s3)c2)cc1 | inactive |
| O=C(c1ccco1)c1coc2c1cc(O)c1ccccc12 | inactive |
| Cc1ccc2c(C)nc(Nc3nc(CSc4nc5ccccc5[nH]4)cc(=O)[nH]3)nc2c1 | inactive |
| Cc1ccc(C(=O)N/C(=C\c2ccc(-c3ccccc3[N+](=O)[O-])o2)C(=O)NCCCN2CCOCC2)cc1 | inactive |
| C=CCN1C(=O)N/C(=C/c2ccc(N3CCOCC3)o2)C1=O | inactive |
| C[C@H](CO)N1C[C@H](C)[C@@H](CN(C)C(=O)NC2CCCCC2)Oc2c(NC(=O)Nc3ccc(C(F)(F)F)cc3)cccc2C1=O | inactive |
| COc1ccc(S(=O)(=O)N2CCNCC2)cc1OC | inactive |
| CCOC(=O)C(NCCc1ccc(F)cc1)(NC(=O)CC)C(F)(F)F (stereo unspecified) | inactive |
| Cc1cc(C)cc(OCCCn2ccnc2)c1 | inactive |
| O=c1[nH]c(NCCCO)nc2c1C1(CCCC1)Cc1ccccc1-2 | inactive |
| Nc1ccc(Nc2ccc([N+](=O)[O-])cc2[N+](=O)[O-])cc1 | inactive |
| COc1ccccc1NCC(=O)N/N=C/c1c(O)ccc2ccccc12 | inactive |
| C/C(N)=C(/C#N)C(=O)COC(=O)c1cc(-c2ccc(C)cc2)nc2ccccc12 | inactive |
